# Reference: publication PMC11006913
# Residue numbers refer to the chain shown, from its start.
# Key:
# Assay in all cases: PBM; 200 nM protein, PBS
# Details in all cases: dsDNA, one strand shown
# ALX3 [1] = target: ALX3 (Homo sapiens, UniProt O95076 139-225, N203Q)
# HOXD13 [2] = target: HOXD13 (Homo sapiens, UniProt P35453 263-343, T313R)
# HOXD13 [3] = target: HOXD13 (Homo sapiens, UniProt P35453 263-343)
# HOXD13 [4] = target: HOXD13 (Homo sapiens, UniProt P35453 263-343, T313A)
# ALX3 [5] = target: ALX3 (Homo sapiens, UniProt O95076 139-225, N203S)
# ALX3 [6] = target: ALX3 (Homo sapiens, UniProt O95076 139-225)
# ALX3 [7] = target: ALX3 (Homo sapiens, UniProt O95076 139-225, L168Q)
# ALX3 [8] = target: ALX3 (Homo sapiens, UniProt O95076 139-225, L168V)
# PAX4 [9] = target: T1, PAX4 (Homo sapiens, UniProt O43316 9-242, F177V)
# T1 sequence: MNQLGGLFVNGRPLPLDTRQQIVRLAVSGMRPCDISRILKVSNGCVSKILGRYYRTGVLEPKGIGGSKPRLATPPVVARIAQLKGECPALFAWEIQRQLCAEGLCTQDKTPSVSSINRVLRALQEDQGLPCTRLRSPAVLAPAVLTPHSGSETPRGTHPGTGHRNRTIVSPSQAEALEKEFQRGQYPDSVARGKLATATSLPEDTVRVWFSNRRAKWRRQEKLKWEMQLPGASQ
# PAX4 [10] = target: T2, PAX4 (Homo sapiens, UniProt O43316 9-242, R227W)
# T2 sequence: T1 sequence with V169F, R219W
# VAX1 [11] = target: VAX1 (Homo sapiens, UniProt Q5SQQ9 86-172)
# VAX1 [12] = target: VAX1 (Homo sapiens, UniProt Q5SQQ9 86-172, T142I)
# VAX1 [13] = target: VAX1 (Homo sapiens, UniProt Q5SQQ9 86-172, K157R)
# PAX4 [14] = target: T3, PAX4 (Homo sapiens, UniProt O43316 9-242, F177Y)
# T3 sequence: T1 sequence with V169Y
# Sequence of ALX3 (Homo sapiens, UniProt O95076 139-225, N203S) (O95076 139-225 N203S): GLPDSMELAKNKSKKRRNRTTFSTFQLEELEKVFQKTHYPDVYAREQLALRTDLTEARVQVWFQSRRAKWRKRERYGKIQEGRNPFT
# Sequence of ALX3 (Homo sapiens, UniProt O95076 139-225, N203Q) (O95076 139-225 N203Q): as the sequence (O95076 139-225 N203S) above, with S65Q counted along it
# Sequence of ALX3 (Homo sapiens, UniProt O95076 139-225, L168V) (O95076 139-225 L168V): as the sequence (O95076 139-225 N203S) above, with L30V, S65N counted along it
# Sequence of ALX3 (Homo sapiens, UniProt O95076 139-225) (O95076 139-225): as the sequence (O95076 139-225 N203S) above, with S65N counted along it
# Sequence of ALX3 (Homo sapiens, UniProt O95076 139-225, L168Q) (O95076 139-225 L168Q): as the sequence (O95076 139-225 N203S) above, with L30Q, S65N counted along it
# Sequence of VAX1 (Homo sapiens, UniProt Q5SQQ9 86-172, K157R) (Q5SQQ9 86-172 K157R): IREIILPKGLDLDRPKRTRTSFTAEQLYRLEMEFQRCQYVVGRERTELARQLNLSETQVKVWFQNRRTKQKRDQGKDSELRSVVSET
# Sequence of HOXD13 (Homo sapiens, UniProt P35453 263-343, T313R) (P35453 263-343 T313R): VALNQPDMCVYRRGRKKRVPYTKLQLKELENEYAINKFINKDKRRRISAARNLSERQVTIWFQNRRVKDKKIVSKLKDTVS
# Sequence of VAX1 (Homo sapiens, UniProt Q5SQQ9 86-172, T142I) (Q5SQQ9 86-172 T142I): as the sequence (Q5SQQ9 86-172 K157R) above, with T57I, R72K counted along it
# Sequence of VAX1 (Homo sapiens, UniProt Q5SQQ9 86-172) (Q5SQQ9 86-172): as the sequence (Q5SQQ9 86-172 K157R) above, with R72K counted along it
# Sequence of HOXD13 (Homo sapiens, UniProt P35453 263-343, T313A) (P35453 263-343 T313A): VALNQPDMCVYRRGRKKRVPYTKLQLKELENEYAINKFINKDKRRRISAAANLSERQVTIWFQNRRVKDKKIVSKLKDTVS
# Sequence of HOXD13 (Homo sapiens, UniProt P35453 263-343) (P35453 263-343): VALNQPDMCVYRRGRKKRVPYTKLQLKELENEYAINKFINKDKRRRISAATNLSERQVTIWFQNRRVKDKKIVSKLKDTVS
sequence,measurement,setting,value
TTATTAAA,binding signal,ALX3 [1],"8.64 upbm affinity estimate (log intensity, higher = more binding, comparable within an allelic series)"
same,binding signal,HOXD13 [2],"10.8 upbm affinity estimate (log intensity, higher = more binding, comparable within an allelic series)"
same,binding signal,HOXD13 [3],"11.9 upbm affinity estimate (log intensity, higher = more binding, comparable within an allelic series)"
same,binding signal,HOXD13 [4],"11.7 upbm affinity estimate (log intensity, higher = more binding, comparable within an allelic series)"
same,binding signal,ALX3 [5],"8.68 upbm affinity estimate (log intensity, higher = more binding, comparable within an allelic series)"
GCGCGAGC,binding signal,ALX3 [1],"7.77 upbm affinity estimate (log intensity, higher = more binding, comparable within an allelic series)"
same,binding signal,ALX3 [6],"7.84 upbm affinity estimate (log intensity, higher = more binding, comparable within an allelic series)"
same,binding signal,ALX3 [7],"7.77 upbm affinity estimate (log intensity, higher = more binding, comparable within an allelic series)"
same,binding signal,ALX3 [8],"7.76 upbm affinity estimate (log intensity, higher = more binding, comparable within an allelic series)"
same,binding signal,ALX3 [5],"7.83 upbm affinity estimate (log intensity, higher = more binding, comparable within an allelic series)"
GGATGGCC,binding signal,ALX3 [1],"7.66 upbm affinity estimate (log intensity, higher = more binding, comparable within an allelic series)"
same,binding signal,ALX3 [6],"7.74 upbm affinity estimate (log intensity, higher = more binding, comparable within an allelic series)"
same,binding signal,ALX3 [7],"7.73 upbm affinity estimate (log intensity, higher = more binding, comparable within an allelic series)"
same,binding signal,ALX3 [8],"7.67 upbm affinity estimate (log intensity, higher = more binding, comparable within an allelic series)"
same,binding signal,ALX3 [5],"7.67 upbm affinity estimate (log intensity, higher = more binding, comparable within an allelic series)"
ATATTATA,binding signal,ALX3 [1],"8.63 upbm affinity estimate (log intensity, higher = more binding, comparable within an allelic series)"
same,binding signal,PAX4 [9],"10.7 upbm affinity estimate (log intensity, higher = more binding, comparable within an allelic series)"
same,binding signal,PAX4 [10],"10.9 upbm affinity estimate (log intensity, higher = more binding, comparable within an allelic series)"
same,binding signal,ALX3 [5],"8.69 upbm affinity estimate (log intensity, higher = more binding, comparable within an allelic series)"
AGCCGGCG,binding signal,ALX3 [1],"7.78 upbm affinity estimate (log intensity, higher = more binding, comparable within an allelic series)"
same,binding signal,ALX3 [6],"7.6 upbm affinity estimate (log intensity, higher = more binding, comparable within an allelic series)"
same,binding signal,VAX1 [11],"6.78 upbm affinity estimate (log intensity, higher = more binding, comparable within an allelic series)"
same,binding signal,ALX3 [7],"7.66 upbm affinity estimate (log intensity, higher = more binding, comparable within an allelic series)"
same,binding signal,ALX3 [8],"7.63 upbm affinity estimate (log intensity, higher = more binding, comparable within an allelic series)"
same,binding signal,VAX1 [12],"6.99 upbm affinity estimate (log intensity, higher = more binding, comparable within an allelic series)"
same,binding signal,ALX3 [5],"7.77 upbm affinity estimate (log intensity, higher = more binding, comparable within an allelic series)"
same,binding signal,VAX1 [13],"6.79 upbm affinity estimate (log intensity, higher = more binding, comparable within an allelic series)"
GACATAAC,binding signal,ALX3 [1],"8.29 upbm affinity estimate (log intensity, higher = more binding, comparable within an allelic series)"
same,binding signal,ALX3 [6],"9.44 upbm affinity estimate (log intensity, higher = more binding, comparable within an allelic series)"
ACCGGTTA,binding signal,ALX3 [1],"8.13 upbm affinity estimate (log intensity, higher = more binding, comparable within an allelic series)"
same,binding signal,ALX3 [6],"9.46 upbm affinity estimate (log intensity, higher = more binding, comparable within an allelic series)"
same,binding signal,ALX3 [7],"8.24 upbm affinity estimate (log intensity, higher = more binding, comparable within an allelic series)"
same,binding signal,ALX3 [8],"8.11 upbm affinity estimate (log intensity, higher = more binding, comparable within an allelic series)"
same,binding signal,ALX3 [5],"8.2 upbm affinity estimate (log intensity, higher = more binding, comparable within an allelic series)"
CTTAATTC,binding signal,ALX3 [1],"8.32 upbm affinity estimate (log intensity, higher = more binding, comparable within an allelic series)"
same,binding signal,ALX3 [6],"11.7 upbm affinity estimate (log intensity, higher = more binding, comparable within an allelic series)"
same,binding signal,ALX3 [7],"9.59 upbm affinity estimate (log intensity, higher = more binding, comparable within an allelic series)"
same,binding signal,ALX3 [8],"9.14 upbm affinity estimate (log intensity, higher = more binding, comparable within an allelic series)"
same,binding signal,ALX3 [5],"8.4 upbm affinity estimate (log intensity, higher = more binding, comparable within an allelic series)"
CTCCAGCC,binding signal,ALX3 [1],"7.6 upbm affinity estimate (log intensity, higher = more binding, comparable within an allelic series)"
same,binding signal,ALX3 [6],"7.5 upbm affinity estimate (log intensity, higher = more binding, comparable within an allelic series)"
same,binding signal,ALX3 [7],"7.62 upbm affinity estimate (log intensity, higher = more binding, comparable within an allelic series)"
same,binding signal,ALX3 [8],"7.62 upbm affinity estimate (log intensity, higher = more binding, comparable within an allelic series)"
same,binding signal,ALX3 [5],"7.57 upbm affinity estimate (log intensity, higher = more binding, comparable within an allelic series)"
TATACATA,binding signal,ALX3 [1],"8.57 upbm affinity estimate (log intensity, higher = more binding, comparable within an allelic series)"
same,binding signal,PAX4 [9],"10.7 upbm affinity estimate (log intensity, higher = more binding, comparable within an allelic series)"
same,binding signal,PAX4 [14],"10.7 upbm affinity estimate (log intensity, higher = more binding, comparable within an allelic series)"
AATATTAT,binding signal,ALX3 [1],"8.61 upbm affinity estimate (log intensity, higher = more binding, comparable within an allelic series)"
same,binding signal,PAX4 [9],"10.7 upbm affinity estimate (log intensity, higher = more binding, comparable within an allelic series)"
same,binding signal,ALX3 [5],"8.71 upbm affinity estimate (log intensity, higher = more binding, comparable within an allelic series)"
CCCGAGAG,binding signal,ALX3 [1],"7.84 upbm affinity estimate (log intensity, higher = more binding, comparable within an allelic series)"
same,binding signal,ALX3 [6],"7.81 upbm affinity estimate (log intensity, higher = more binding, comparable within an allelic series)"
same,binding signal,ALX3 [7],"7.74 upbm affinity estimate (log intensity, higher = more binding, comparable within an allelic series)"
same,binding signal,ALX3 [8],"7.83 upbm affinity estimate (log intensity, higher = more binding, comparable within an allelic series)"
same,binding signal,ALX3 [5],"7.85 upbm affinity estimate (log intensity, higher = more binding, comparable within an allelic series)"
